# Pf growth 48h – Primary qHTS for delayed death inhibitors of the malarial parasite plastid, 48 hour incubation; P. falciparum luciferase growth in erythrocytes, 48 h; Potency, µM (top dose mostly 28.7 µM), for the others: at the top dose activity change, negative = inhibition, hits mostly inhibitors; 310,000 tested, 5.9% active; also: potency is read from the fitted curve at half-maximal effect; % is scaled to controls: 0 for no effect and ±100 for the full control effect
#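 Parasite viability was followed by luminescence of a genomically integrated firefly luciferase. Cultures held 0.1% parasitemia at 2% hematocrit (final), incubated under 5% CO2 at 37 C.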
# Shiga toxin inh – A qHTS for Small Molecule Inhibitors of Shiga Toxin; Vero cells, Shiga toxin protein synthesis inhibition reporter; inhibition, % at 38.7 µM; 290,000 tested, 9.2% active; AID 2315, 2010; in the data active = inhibition mostly above about 28%, no sharp cut-off; inactive = mostly below about 43%; also: 0% is about no effect
# SARS PLP yeast – qHTS of Yeast-based Assay for SARS-CoV PLP; S. cerevisiae expressing SARS-CoV PLpro, growth rescue; Potency, µM (doses to about 32.9 µM), for the others: top-dose activity, positive = growth rescue, usual class: activators; 330,000 tested, 0.19% active; AID 485353, 2010; calls by dose curve; also: potency is read from the fitted curve at half-maximal effect; 0% is about no effect; nearly all actives have a fitted effect of over 55% in size
# Cycloheximide cs – Cycloheximide Counterscreen for Small Molecule Inhibitors of Shiga Toxin; cell reporter, cycloheximide protein synthesis inhibition counterscreen; max response, %; 300,000 tested, 12% active; AID 2314, 2010; in the data active = max response mostly above about 13%, no sharp cut-off; inactive = mostly below about 14%; also: read at 38.3 µM for the half of the compounds with a filed dose; 0% is about no effect
# AMA1 RON2 block – qHTS for Inhibitors of AMA1-RON; Towards Development of Antimalarial Drug Lead: Primary Screen; AlphaScreen AMA1-biotinylated RON2 peptide binding; Potency, µM (doses to about 58.2 µM), without a hit: at the top dose activity change, negative = inhibition, usual class: inhibitors; 360,000 tested, 0.2% active;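 also: potency is read from the fitted curve at half-maximal effect; 0% = vehicle wells and -100% = peptide control; nearly all actives have a fitted effect of over 45% in size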
#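 AMA1 (3D7) with his tag at 25 nM final met compounds first, then biotinylated RON2 peptide at 25 nM; detection used donor plus acceptor beads, 10 µg/mL apiece, read by AlphaScreen after 30 min at room temperature.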
# Pf growth 96h – Primary qHTS for delayed death inhibitors of the malarial parasite plastid, 96 hour incubation | P. falciparum luciferase reporter growth, 96 h | Potency, µM (top dose mostly 28.7 µM), for inactives: at the highest dose activity change, negative = inhibition, most hits filed as inhibitors | 320,000 tested, 6.9% active; also: potency is read from the fitted curve at half-maximal effect; % is scaled to controls: 0 for no effect and ±100 for the full control effect
#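 P. falciparum expressing integrated firefly luciferase grown in erythrocytes (2% hematocrit, 0.05% parasitemia final) with compounds for 96 hours at 37 C, 5% CO2. Growth inhibition read as loss of luminescence after adding luciferase detection reagent.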
# Starred values were filed as active, the others as inactive; ? = inconclusive; nt = no result given; [ ] = another dose, or the depositor's remark. Only some compounds are listed: those with a hit (about 19% of all), similar ones and a draw of the others. Unless noted, calls follow the shape of the dose curve; as a rule, active = well fitted curve in the direction sought with a large enough effect; inconclusive = small, poorly fitted or top-dose-only effect, or another doubt; inactive = no such curve, though single readings can be large; an effect the other way counts as inactive or inconclusive.
SMILES,Pf growth 48h,Shiga toxin inh,SARS PLP yeast,Cycloheximide cs,AMA1 RON2 block,Pf growth 96h
O=C(Cc1ccccc1)N/N=C/c1cc(Br)cs1,13.6%,17.1,-0.4%,13.6*,-2.2%,?
Cc1cccc(NC(=O)CSc2nnc(-c3ccccc3C)o2)c1,500.0%,68.8*,5.8%,36.9*,-3.3%,-24.6%
COc1cc([N+](=O)[O-])c2nccnc2c1,17.0%,-13.5,-0.6%,-2.6,-7.6%,9.28µM*
CC(NC(=O)CNC(=O)c1ccccc1Br)c1cccs1 (stereo not given),-29.3%,nt,0.9%,nt,14.9%,3.8%
Cc1c(C(=O)N(C)CCn2ccnc2C)oc2c(F)cccc12,3.3%,-7.7,0.4%,-3.5,2.1%,?
COc1ccc(CN(C)C(=O)CCl)cc1,13.1µM*,-9.6,-0.7%,13.4,-3.4%,10.4µM*
CCOc1c(OC)ccc2c3c(c(=O)oc12)CCCC3,nt,-1.1,-41.0%,0.7,-4.5%,-26.6%
O=c1cc(O)c(-c2ccccc2Cl)c(Cl)[nH]1,nt,-5.0,2.7%[6.58 µM],-2.0,-7.2%,?
COc1ccc(NC(=O)c2sc(-c3ccccc3)nc2C)c(OC)c1,-12.2%,2.2,0.1%,-6.0,-9.0%,150.7%
C[C@@H]1CCCCO[C@@H](CN(C)S(=O)(=O)c2ccccc2)[C@@H](C)CN([C@H](C)CO)C(=O)c2cc(NS(=O)(=O)c3ccc(F)cc3)ccc2O1,nt,nt,nt,nt,-5.5%,nt
Cc1ccc(C)c(N/C=C(\C#N)c2nc3ccccc3o2)c1,nt,nt,nt,nt,0.6%,nt
O=C(Nc1ccc2[nH]ncc2c1)c1cccc(F)c1,55.6%,65.3*,-2.3%,29.0*,21.6%,59.7%
Cc1ccc(S(=O)(=O)Nc2nc3ccccc3nc2NCc2ccco2)cc1,117.6%,73.9*,-11.8%,59.2*,94.7%,nt
O=C(NCCc1ccncc1)Nc1ccc(F)cc1,0.6%,-2.0,0.0%,-0.9,8.6%,-4.1%
O=C(c1cc(-c2ccncc2)nc2ccc(Cl)cc12)N1CCN(Cc2ccc3c(c2)OCO3)CC1,?,-5.0,-1.0%,-6.6,?,9.5%
CCOC(=O)N/N=C\c1cccc(OC)c1OC/C=C/c1ccccc1,?,33.6*,-1.6%,15.8,1.1%,?
CC(C)OCCCNC(=O)C1CCN(S(=O)(=O)c2ccc3nc4c(c(C(=O)O)c3c2)CCCCC4)CC1,1.0%,-4.7,22.0%,-1.5,-11.3%,?
Cc1nc(N2CCOCC2)c2cc(-c3ccccc3)sc2n1,nt,8.8,-19.7%,14.1*,0.0%,?
CC1Nc2ccccc2C(=O)N1NC(=O)c1ccc(Br)cc1 (stereo not given),28.7%,-4.5,-2.4%,4.7,-3.1%,8.28µM*
Cc1ccc(S(=O)(=O)NC(C)(C)C)cc1C(=O)OC(C)C(=O)NC1CC1 (stereo not given),-12.3%,nt,-0.6%,nt,6.0%,-3.9%
O=C(c1cccs1)N1CCCC(c2nc3c(nnn3Cc3cccc(Cl)c3)c(=O)[nH]2)C1 (stereo not given),?,3.5,1.3%,-4.5,-1.0%,9.4%
Cc1oc2ccc(OC(=O)N(C)C)cc2c1C(=O)OC(C)C,?,-10.1,-39.8%,10.4,3.9%,2.94µM*
CN(C)c1ccc(C(=O)c2ccc(O)cc2O)cc1,249.6%,53.9*,-34.3%,29.2*,?,351.7%
CC(C)c1ccc(/C=N/NC(=O)C(=O)NCCCN2CCOCC2)cc1,0.8%,-10.2,-3.2%,-0.6,10.5%,24.0%
Cc1ccc2c(C)nc(Nc3nc(CSc4nnnn4-c4ccccc4)cc(=O)[nH]3)nc2c1,2.33µM*,-10.4,1.6%,3.5,7.9%,nt
Cc1ccc(Cl)cc1S(=O)(=O)N1CCC(C(=O)NC2CCN(Cc3ccccc3)CC2)CC1,7.38µM*,1.3,-1.7%,-2.2,-6.5%,0.0%
Oc1ccccc1C=NN=C1c2ccccc2-c2ccccc21,nt,nt,nt,nt,-21.4%,nt
